Test results reported in PubChem BioAssay AID1508600 (Functional Genomics Laboratory (NCATS/FGL), 2020).
Among all 53,000 sequences or so, about 3,700 (7%) were called active. The entries come from a sample that favours actives as a whole. Unmarked numbers belong to inactive results.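 Rule for the calls: active = gene knockdowns whose robust z-score for IL-1 alpha signal is at least 2 or at most -2, so actives lie on both sides; inactive = the rest.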

assay: Components of the Cytosolic LPS Sensing Pathway: Gene Identification via Genome-wide siRNA Screen; settings: RAW264.7 macrophages, IL-1a HTRF, actives lie on both sides, screened at 100 nM (by protocol), cells primed 5 h with Pam3CSK4 first;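 note: robust z of the log signal after scaling to non-targeting control siRNA wells of the plate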
Method in brief: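 Cells (RAW264.7, 1×10^4 per well) were transfected with siRNA at 100 nM and cultured 48h at 37 degrees C. Pam3CSK4 was added for 5 hours; LipidA transfection followed for 24 hour. IL-1a was then measured by HTRF.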

In the case of GGAGAUCCUGGAAGACUUCTT against Ocstamp, the z-score is reported as 2.18 (active).
For GUUCCACCAGAUUUUCUAATT against Vmn1r28, the z-score was 2.6 (active).
In the case of GGAGCAUUUUAUUCAGAUGTT against Rad23b, the z-score is reported as 2.22 (active).
For GGACAACAUGAACUGUCAGTT against Snrpd3, the z-score was -2.74 (active).
In the case of GCUGAUCAGAGACCAUUACTT against Cmss1, the z-score is reported as -2.26 (active).
With GGACCAAAUCCUCUGAUUCTT against Bud13 the z-score was 2.74 (active).
With GCCAAGCAUUAAGUGAUAATT against Setmar the z-score was 2.7 (active).
For GGCUAUGGGAAUCAUGAAUTT against H2bc18, the z-score was -2.84 (active).
With GGGUACAAGCUUAUCAAUATT against Trpm6 the z-score was 4.91 (active).
In the case of CCUAAAUUUGACUGUGCCUTT against Nudt10, the z-score is reported as 2.13 (active).
For GGGCUUUCCCAGUUCCUAATT against Bmp6, the z-score was 2.04 (active).
With GGUAAACUCAAGUUUUCAGTT against Inpp5j the z-score was 2.36 (active).
In the case of CGAAGUUACGAGCAUCCACTT against Crhr2, the z-score is reported as 3.81 (active).
For GCCAGACAAGCCUCAUUGATT against Ncapd2, the z-score was -2.2 (active).
With GCGAAUUCGAAAGCUAUGATT against Arhgef10 the z-score was -2.19 (active).
In the case of GGGUAGAAUGUGUGUGUCUTT against Abhd15, the z-score is reported as -2.52 (active).
In the case of “CGCAUCUGUUUCUUUUCCCTT against 1700029P11Rik”, the z-score is reported as -2.22 (active).
With GGAGAUCUUAGCAAAGUAUTT against Degs1 the z-score was 2.41 (active).
For GGAAGUCCUGGACAUUCAGTT against Nfkbie, the z-score was 5.66 (active).
With GGAUGUACACAGAAGGCCATT against Sucnr1 the z-score was 3.47 (active).
With “CCAGGCCAAAUCUCACAAUTT against A730008H23Rik” the z-score was -2.2 (active).

Compared with GGACUAUGCCAAUGUCAGATT against Zfp763, GGGUAAGCCAAGAAGAAGUTT against Rgs4 is lower in z-score: 0.0585 for the first, -1.01 for the second.

First: GGGAAAAACUCUGUGUGUATT against Coasy
Second: GGCUCCACACGAUUGUUAGTT against Gne
The z-score of the first is lower: -0.25 for the first, -0.0134 for the second.

Compared with GGAGAAUUUAGAGCUACCATT against Atg10, GCCCAUCACUUAUAGUGGGTT against Usf2 is higher in z-score: -1.56 for the first, -0.799 for the second.

Going from GGUGGAGAAGAAAUCUAAGTT against Eif4g1 to CCUGAGACCGAAUUUUACCTT against Cer1, the z-score rises from -0.344 to -0.209.

Compared with GGAAACGUGGGCAUGAUCATT against Olfr944, GGAUAAUGAUGUGAAAGGCTT against Mrps30 is higher in z-score: -0.239 for the first, 0.984 for the second.

Going from GCUUGACUUUGAAAGUCCATT against Gm11733 to GGCUUUCUCCCAGCAAUAGTT against Scrt1, the z-score falls from -1.54 to -1.97.

First: GGGAUCAACAUUUACCGAATT against Ablim1
Second: CCCACCUUCCGACUUGAAUTT against Col12a1
The z-score of the first is higher: 0.596 for the first, -1.12 for the second.

Compared with GUCAGAACCAUAGCCAUGATT against Vmn1r202, GGGAGAAGGUGGAAAUACUTT against Hdgfl3 is higher in z-score: -0.623 for the first, 1.63 for the second.

First: GGCCAUACGGACCAUGUAUTT against Slc25a19
Second: GGCUGCCUUGCUGAUUUGATT against Boc
The z-score of the first is lower: -1.25 for the first, 0.762 for the second.

Going from CCUUUACGUUUCUGUGUCUTT against Slc37a4 to CCAUUCUACACUUUUCCACTT against Krtap1-5, the z-score rises from -1.19 to -0.909.

Going from CCAACUAAUCCCAUAUUCCTT against Tmem43 to GGAGCUAUGUUCAGUUCUUTT against Qsox1, the z-score rises from 0.0511 to 0.438.

Going from GCAUUAUCUGUGAAAAUCCTT against En2 to GCAGAAAUUAACAAGUCUCTT against Kif2c, the z-score rises from 0.262 to 0.816.

Compared with GCACUGUUCGUUUUUGUUUTT against Astn1, GCUCUAUGAGAGUAUAUUATT against Tamm41 is lower in z-score: 0.275 for the first, -0.495 for the second.

First: GCAUGUGAUUACCUUUGUATT against Btbd10
Second: GGGAUCCCGCAAAAUCAGATT against Osm
The z-score of the first is higher: 0.633 for the first, 0.63 for the second.

Going from GCACAUCUUGGACCGUUUCTT against Lhx3 to GGUGUAUAGCUGUUGUGGGTT against Dennd2d, the z-score falls from 0.851 to -1.41.

First: CCUCAAGGAACUGAAUGCCTT against Olfr1320
Second: GGGAUAAAGAGAGACCCAATT against Flywch1
The z-score of the first is lower: 0.0261 for the first, 0.889 for the second.

Going from CCAGAUGACAAUGAGUCAGTT against Ss18 to GCGAUUGUCAUUCUCUUUUTT against Jak3, the z-score rises from -0.197 to 0.711.

First: CCACCUCAAGUCAAAGACUTT against Cggbp1
Second: GGCUCUAGAAGCGAGAAUCTT against Six6
The z-score of the first is lower: -0.445 for the first, -0.234 for the second.

Going from GGACCUAAUCCAUAAGGUCTT against Pcyox1l to GGAACAGAUCUCUGAUAUATT against Sub1, the z-score rises from -0.379 to 0.564.

Going from GGCCUUCAUUGAGAUGAACTT against Ptbp1 to GGCUAUGAUGAUUAUAAUGTT against Hnrnph1, the z-score rises from -1.17 to 0.724.

First: GGACCAGAGGAGAUUUCAATT against Ern2
Second: GGAUGAGAAACCAUUUAAATT against Oas1f
The z-score of the first is higher: 1.56 for the first, -1.08 for the second.

Compared with GGAUCUCCCUCUAAAUAUUTT against Hsp90aa1, CGGAAAGUCCGGUUUCGAATT against Grxcr1 is higher in z-score: -0.138 for the first, 0.156 for the second.

Going from GGUUUACAGCAUCAUUAAATT against Shmt1 to CCAGACGAGGAGAACAUCATT against Samd4b, the z-score falls from 0.345 to -0.111.

Compared with GGAUUAGCCUGGUCCUUUUTT against Dusp14, CCGUCCGAUGAAAAACAGGTT against Prm1 is lower in z-score: 0.989 for the first, -0.128 for the second.

Going from GCCCACCGACUUUAUUAACTT against Tfap2d to GGAAAAGAAAAUCGAGACCTT against Ubap2l, the z-score rises from 0.541 to 0.776.

First: GGUACAAAUGCAUUGAGAGTT against Fcamr
Second: GGCAAAGACAAGAAGCUGUTT against Drap1
The z-score of the first is lower: -1.3 for the first, -0.445 for the second.

Compared with GCACAACUUAUGACUGAAATT against Emc4, GCUUCAAGUCAACUUAGUCTT against Hal is lower in z-score: 1.66 for the first, 1.24 for the second.

First: CCGAAGACUAGCUAAUUUUTT against Sult1c1
Second: CCUUCAACUAUGGCAAAUATT against Cacul1
The z-score of the first is higher: 1.17 for the first, -0.241 for the second.

First: GCUCUGAACUCAAUAAUAATT against Atg7
Second: GCGGAUCUGCUUUUUGCACTT against Ttc14
The z-score of the first is lower: -0.875 for the first, -0.105 for the second.

First: ACUUCGUAAAAGAGCACAATT against Platr25
Second: GGAUCUUGAAGAUAAGAGCTT against 1810009A15Rik
The z-score of the first is higher: 1.02 for the first, -0.599 for the second.

Compared with GGGUUUCAGAACUGAGUUATT against Saa1, GCCAUGAAUCCUAUCCGCATT against Ephb3 is lower in z-score: -0.28 for the first, -0.967 for the second.

Compared with CCACCUAAUUUAUUGCUGUTT against Mafk, GGCUGGCAUCACCAUCAAATT against Kit is lower in z-score: 0.745 for the first, 0.429 for the second.

Going from CCACUUAUAACUCAUAGUUTT against Ugt2b34 to GGACCGCUUCAACAGUAUGTT against Tcfl5, the z-score falls from 0.0725 to -0.525.

Compared with GCAGGAGUUUAUCAGAGGATT against Prim2, GGCAGCAAAGUCAAGAUGUTT against Msgn1 is lower in z-score: -1.64 for the first, -1.82 for the second.

Going from GGGAGGAGAAAAAUAUUCUTT against Olfr1094 to CCUUCAUUCUCAUGUGACCTT against Psat1, the z-score rises from -1.5 to -1.2.

First: CCUUAAGGAACUAGGAUUCTT against Lgr5
Second: GGUCCUCCCAUAAUCUAGUTT against Lrrc75a
The z-score of the first is lower: 1.05 for the first, 1.18 for the second.

Compared with GCUCAUUGCACUAAAAGACTT against Tnnt1, CCGCGUCUGUAUUUGAUAUTT against Sccpdh is higher in z-score: -1.92 for the first, 1.68 for the second.

Going from GGUUGAGUUUCAGUGCAUCTT against Klhl28 to GCUUGAUUGUCAGUUGGAATT against Tcp11, the z-score rises from -0.632 to -0.364.

Going from GGGUAGUUUUGACUUUGUUTT against Schip1 to GGAAUAAGGCGAGUUGGAATT against Serbp1, the z-score rises from 0.472 to 0.493.

Going from GGCCUAUAAUUUCUUUACGTT against Cc2d2a to CGCGAGGAAGUCGAGGUAUTT against Pax2, the z-score rises from -0.823 to 1.17.

First: GGCACCCUCAAGAAAGCGUTT against Nol6
Second: GGGCUUACUGCUUAAUAGATT against Fundc2
The z-score of the first is lower: -1.34 for the first, 0.481 for the second.

First: CGUGGACUUAAUAUUUCAGTT against Btbd7
Second: GCCUCCUAGUAUUUACAUGTT against Ube2j2
The z-score of the first is lower: 0.685 for the first, 0.8 for the second.

Going from CCGUGAAAAUCAGUAAUUATT against Cacybp to GGACUUAUCAAGCUGGUUUTT against Rps25, the z-score falls from -0.546 to -1.48.

For GCUCACAUUGAGUGGUUGGTT against Ncbp3, the z-score was 0.542.
